Results filed as inconclusive are left out. The source made the active and inactive calls. Unless noted, the call rests on the fitted dose curve; in most records, active means well fitted curve in the direction sought with a large enough effect in the repeat runs; inconclusive means weak or mixed curves; inactive means no such curve, though single readings can be large; an effect the other way counts as inactive or inconclusive.
Legend:
[1] = A CellTox Green Cytotoxicity Assay to monitor cytotoxicity in HEK293 cells - 32 hour (AID 1224881); further: nearly all actives have a fitted effect of over 40% in size
Method in brief: (§1)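 Seeding of HEK293 cells together with cytotoxicity dye preceded a 5 h incubation at 37 C/5% CO2. Test compounds in DMSO were then added and fluorescence monitored across 40 h.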

[2] = A CellTox Green Cytotoxicity Assay to monitor cytotoxicity in HepG2 cells - 0 hour (AID 1224882); further: nearly all actives have a fitted effect of over 35% in size
Method in brief: (§2)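 Nonlytic assay: viable cells exclude the dye, so fluorescence scales with cell death. HepG2 at 600 cells/well, compounds added after 5 h, signal read across 40 h.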

[3] = A CellTox Green Cytotoxicity Assay to monitor cytotoxicity in HepG2 cells - 32 hour (AID 1224883); further: nearly all actives have a fitted effect of over 50% in size
Method in brief: as §2

[4] = A CellTox Green Cytotoxicity Assay to monitor cytotoxicity in HEK293 cells - 8 hour (AID 1224884); further: nearly all actives have a fitted effect of over 35% in size
Method in brief: as §1

[5] = qHTS RealTime-Glo MT Cell Viability Assay in HepG2 cells - 16 hour (AID 1224885); further: nearly all actives have a fitted effect of over 50% in size
Method in brief: (§3)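 Luminescence read-out: viable HepG2 cells reduce a prosubstrate to a NanoLuc substrate, giving a signal proportional to live cell number. Reads taken at 0, 8, 16, 24, 32 and 40 h of compound exposure at 37 C.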

[6] = qHTS RealTime-Glo MT Cell Viability Assay in HEK293 cells - 24 hour (AID 1224886); further: top concentration of the series differs between compounds; nearly all actives have a fitted effect of over 50% in size
Method in brief: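 Nonlytic real-time viability readout: viable cells convert prosubstrate to NanoLuc substrate, giving luminescence proportional to live cell number. HEK293, 600 cells/well, compound added after 5 h, continuous culture at 37 C.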

[7] = qHTS RealTime-Glo MT Cell Viability Assay in HEK293 cells - 8 hour (AID 1224887); further: top concentration of the series differs between compounds; nearly all actives have a fitted effect of over 50% in size
Method in brief: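 Tox21 screen in HEK293 using RealTime-Glo MT chemistry, with cells and reagent co-dispensed. Luminescence proportional to viable cell number was captured at intervals during 40 h compound exposure at 37 C.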

[8] = A CellTox Green Cytotoxicity Assay to monitor cytotoxicity in HEK293 cells - 16 hour (AID 1224888); further: nearly all actives have a fitted effect of over 35% in size
Method in brief: as §1

[9] = qHTS RealTime-Glo MT Cell Viability Assay in HepG2 cells - 0 hour (AID 1224889); further: nearly all actives have a fitted effect of over 50% in size
Method in brief: as §3

[10] = A CellTox Green Cytotoxicity Assay to monitor cytotoxicity in HepG2 cells - 8 hour (AID 1224890); further: nearly all actives have a fitted effect of over 45% in size
Method in brief: as §2

[11] = qHTS assay to identify small molecule antagonists of the estrogen receptor alpha (ER-alpha) signaling pathway using the BG1 cell line in the presence of 0.1 nM 17-beta-estradiol - cell viability counter screen (AID 1259241); further: nearly all actives have a fitted effect of over 40% in size
Method in brief: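 Cells were plated and left 24 hr, compounds in DMSO were pinned in, 17beta-estradiol was added to 0.1 nM final, and after 22 hr CellTiter-Fluor reagent was added for 30 min before fluorescence was read.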

[12] = qHTS assay to identify small molecule antagonists of the androgen receptor (AR) signaling pathway using the MDA cell line in the presence of 0.5 nM R1881 - cell viability counter screen (AID 1259242); further: nearly all actives have a fitted effect of over 45% in size
Method in brief: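 R1881 at 0.5 nM final stimulated MDA-kb2 cells during 16 hr compound treatment at 37C. Cytotoxicity read: CellTiter-Fluor fluorescence after 30 min.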

[13] = qHTS assay to identify small molecule phospholipidosis (PLD) inducers (AID 1259344; active means well fitted curve in the direction sought with a large enough effect; an effect the other way counts as inactive or inconclusive)
Method in brief: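 HepG2 cells, 900/well, treated with compound plus LipidTOX Red for 24 h at 37 C; amiodarone positive and DMSO negative controls. Fixed with paraformaldehyde/Hoechst, then high-content imaging scored LipidTOX pit count and integrated intensity per well and per cell.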

[14] = qHTS assay to identify small molecule HDAC inhibitors - cell viability counter screen (AID 1259365)
Method in brief: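 Counter screen in wild-type HCT-116 cells: compounds dissolved in DMSO are pin-transferred onto overnight-plated cells and left 2hr at 37C. ATP-based CellTiter-Glo luminescence then measures viable cells.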

[15] = qHTS assay to identify small molecule antagonists of the sonic hedgehog signaling (Shh) pathway - cell viability counter screen (AID 1259367); further: nearly all actives have a fitted effect of over 55% in size
Method in brief: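 NIH/3T3-derived Gli1-Luc reporter cells, 2,000/well, plated 4 hr before compound addition, then stimulated with conditioned medium for 24 hr at 37C. Viability measured in the same wells by CellTiter-Fluor fluorescence, reagent added at 23 hr for 1 hr.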

[16] = qHTS assay to identify small molecule agonists of the sonic hedgehog signaling (Shh) pathway (AID 1259368; calls by dose curve;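 further: NIH/3T3-derived 3T3Gli1-Luc cells carrying a stable Gli1-driven firefly luciferase reporter; series mostly up to about 92 µM; nearly all actives have a fitted effect of over 15% in size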)
Method in brief: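 Mouse fibroblast (NIH/3T3) reporter cells with stably integrated Gli1-Luc were treated 24 hr with compound; firefly luciferase luminescence served as the read-out.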

[17] = qHTS assay to identify small molecule agonists of the sonic hedgehog signaling (Shh) pathway - cell viability counter screen (AID 1259366); further: nearly all actives have a fitted effect of over 50% in size
Method in brief: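 Cells are plated at 2,000 per well and left 4hr at 37C, 5% CO2 before compound addition. After 23hr of treatment, CellTiter-Fluor reagent is added for 1hr at 37C and fluorescence is measured.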

[18] = qHTS assay to identify small molecule HDAC inhibitors (AID 1259364);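 further: wild-type HCT-116 cells with endogenous class I/II HDAC activity; top concentration of the series differs between compounds; nearly all actives have a fitted effect of over 45% in size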
Method in brief: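 Relative class I and II HDAC activity is taken from the luminogenic signal in HCT-116 cells, with compound exposure 2 hr and reagent development 30 min at room temperature.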

[19] = biological target: Estrogen receptor (Homo sapiens) (UniProt P03372); assay: qHTS assay to identify small molecule antagonists of the estrogen receptor alpha (ER-alpha) signaling pathway using the BG1 cell line in the presence of 0.1 nM 17-beta-estradiol (AID 1259244); further: nearly all actives have a fitted effect of over 50% in size
Sequence of Estrogen receptor (Homo sapiens) (P03372 whole entry, looked up): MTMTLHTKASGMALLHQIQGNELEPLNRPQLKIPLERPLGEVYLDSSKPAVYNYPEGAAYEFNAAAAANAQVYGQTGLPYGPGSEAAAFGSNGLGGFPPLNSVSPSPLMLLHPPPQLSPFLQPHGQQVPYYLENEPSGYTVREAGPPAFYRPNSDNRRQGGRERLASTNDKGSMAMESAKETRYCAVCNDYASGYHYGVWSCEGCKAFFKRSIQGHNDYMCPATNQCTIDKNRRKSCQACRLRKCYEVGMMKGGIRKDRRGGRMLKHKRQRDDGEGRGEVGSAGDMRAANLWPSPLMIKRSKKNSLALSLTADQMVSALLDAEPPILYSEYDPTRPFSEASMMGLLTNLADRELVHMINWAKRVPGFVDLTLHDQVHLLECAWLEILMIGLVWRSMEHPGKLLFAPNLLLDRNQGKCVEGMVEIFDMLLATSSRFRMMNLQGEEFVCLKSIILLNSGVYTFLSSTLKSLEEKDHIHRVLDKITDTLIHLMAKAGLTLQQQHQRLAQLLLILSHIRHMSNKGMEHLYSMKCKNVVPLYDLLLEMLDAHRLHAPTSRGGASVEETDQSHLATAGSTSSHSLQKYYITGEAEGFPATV
Method in brief: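 VM7Luc4E2; 4xERE-luciferase; 0.1 nM E2 final; 22 h co-incubation, 37C; ONE-Glo luminescence after 30 min at room temperature.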

[20] = biological target: Androgen receptor (Homo sapiens) (UniProt P10275); assay: qHTS assay to identify small molecule antagonists of the androgen receptor (AR) signaling pathway using the MDA cell line in the presence of 0.5 nM R1881 (AID 1259243); further: nearly all actives have a fitted effect of over 50% in size
Sequence of Androgen receptor (Homo sapiens) (P10275 whole entry, looked up): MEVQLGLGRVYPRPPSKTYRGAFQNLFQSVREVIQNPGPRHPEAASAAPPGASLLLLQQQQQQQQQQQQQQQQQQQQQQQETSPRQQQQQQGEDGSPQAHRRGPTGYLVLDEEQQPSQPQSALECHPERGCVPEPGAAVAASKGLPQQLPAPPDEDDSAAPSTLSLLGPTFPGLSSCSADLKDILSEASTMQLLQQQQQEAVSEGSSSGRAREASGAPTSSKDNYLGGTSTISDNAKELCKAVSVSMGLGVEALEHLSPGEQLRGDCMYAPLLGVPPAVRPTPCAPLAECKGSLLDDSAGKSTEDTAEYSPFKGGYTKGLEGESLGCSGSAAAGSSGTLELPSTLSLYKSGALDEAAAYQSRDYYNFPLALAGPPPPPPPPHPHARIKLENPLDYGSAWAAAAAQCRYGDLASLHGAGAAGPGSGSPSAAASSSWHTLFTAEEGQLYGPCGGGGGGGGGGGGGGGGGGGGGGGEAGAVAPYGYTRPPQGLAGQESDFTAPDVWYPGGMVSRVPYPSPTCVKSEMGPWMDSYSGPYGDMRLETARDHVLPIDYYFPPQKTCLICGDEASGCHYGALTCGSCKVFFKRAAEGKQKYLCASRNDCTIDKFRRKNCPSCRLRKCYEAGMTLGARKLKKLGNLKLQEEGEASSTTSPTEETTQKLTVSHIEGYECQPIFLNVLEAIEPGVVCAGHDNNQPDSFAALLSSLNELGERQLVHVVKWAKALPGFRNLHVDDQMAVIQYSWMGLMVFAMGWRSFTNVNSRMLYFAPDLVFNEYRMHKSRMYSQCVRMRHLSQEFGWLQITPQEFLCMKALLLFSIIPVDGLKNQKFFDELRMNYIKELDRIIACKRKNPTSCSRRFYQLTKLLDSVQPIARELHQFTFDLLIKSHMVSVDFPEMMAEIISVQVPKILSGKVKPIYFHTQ
Method in brief: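 We exposed MDA-kb2 cells to compounds under 0.5 nM R1881 stimulation for 16 hr at 37C and quantified MMTV-driven luciferase by luminescence.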

Measured: Potency

O=C1C(c2[nH]c3ccccc3c2O)=Nc2ccccc21
not listed: [17] | [18] | [19] | [20]
inactive: all other assays above

c1ccc(Oc2ccccc2)cc1
not listed: [6] | [13] | [18] | [19] | [20]
inactive: all other assays above

CN1C(=O)CC[C@H]1c1cccnc1
not listed: [6] | [19] | [20]
inactive: all other assays above

COCCCN
not listed: [13] | [18] | [20]
inactive: all other assays above

CCOC(=O)c1ccc(N)cc1
not listed: [6] | [19] | [20]
inactive: all other assays above

COc1ccccc1OCC(O)CO (configuration not stated)
not listed: [8] | [17] | [18] | [19]
inactive: all other assays above

CC1(C)NC(=O)NC1=O
not listed: [8] | [13] | [20]
inactive: all other assays above

CCCCCCC=O
not listed: [6] | [13] | [18] | [20]
inactive: all other assays above

NCCCCCCN
not listed: [13] | [17] | [19] | [20]
inactive: all other assays above
